Compound activity deposited in PubChem by The Scripps Research Institute Molecular Screening Center.
Most compounds without a hit are left out; they make up all but 1.3% or so of the library.
Fam108B inh: Fam108B inhibition, counter-screen for RBBP9 inhibitors | recombinant Fam108B, FP-Rh probe fluorescence polarization | inhibition, % at 9.51 µM | hit rate 0.33% among 300,000;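 active = inhibition above the screen mean inhibition plus 3 SD, computed separately per campaign, cut at about 18% in these data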;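 note: inhibitors lower polarization as less probe binds the enzyme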
PREPL inhibitor: human PREPL enzyme inhibition | Q4J6C6 | recombinant PREPL, fluorescence polarization activity-based probe | inhibition, % at 5.96 µM | hit rate 0.68% among 320,000 | AID 2751; in the data active = inhibition above about 43%;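 note: 0% = enzyme with DMSO and 100% = wells lacking enzyme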
LYPLA1 inh: counter-screen for PME1 inhibitors: inhibitors of human LYPLA1; recombinant LYPLA1, FP-Rh probe fluorescence polarization; inhibition, % at 5.9 µM; hit rate 0.16% among 320,000;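 active = inhibition above the mean of all tested compounds plus 3 SD, set per campaign, cut at about 14% in these data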;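 note: inhibitors block serine hydrolase probe labeling of LYPLA1 so polarization falls; 0% = enzyme with DMSO and 100% = wells lacking LYPLA1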
LYPLA2 counter: LYPLA2 (human) inhibition in PME1 counter-screen; O95372; recombinant LYPLA2, FP-Rh probe fluorescence polarization; inhibition, % at 5.9 µM; hit rate 0.38% among 320,000;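 active = inhibition above the screen-wide mean plus 3 SD, limit set per campaign, cut at about 26% in these data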;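 note: 0% = LYPLA2 with DMSO and 100% = wells lacking LYPLA2 enzyme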
Target sequence (O95372 whole entry, looked up): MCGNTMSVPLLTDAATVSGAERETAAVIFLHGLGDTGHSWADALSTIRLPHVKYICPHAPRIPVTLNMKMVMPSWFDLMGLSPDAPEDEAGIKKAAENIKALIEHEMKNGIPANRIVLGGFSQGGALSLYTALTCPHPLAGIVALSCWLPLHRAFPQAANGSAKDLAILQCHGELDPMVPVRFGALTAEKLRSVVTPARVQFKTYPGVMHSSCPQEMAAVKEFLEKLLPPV
PME-1 primary: blocks human protein phosphatase methylesterase 1; Q9Y570; recombinant PME-1, FP-Rh probe fluorescence polarization; inhibition, % at 5.9 µM; hit rate 0.53% among 320,000;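 active = inhibition above the campaign mean of all compounds plus 3 SD, cut at about 26% in these data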;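 note: competitive labeling of PME-1 active site by serine hydrolase directed probe; 0% = PME-1 with DMSO and 100% = wells lacking PME-1 enzyme; inhibitors block probe labeling so polarization falls and inhibition rises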
Target sequence (Q9Y570 whole entry, looked up): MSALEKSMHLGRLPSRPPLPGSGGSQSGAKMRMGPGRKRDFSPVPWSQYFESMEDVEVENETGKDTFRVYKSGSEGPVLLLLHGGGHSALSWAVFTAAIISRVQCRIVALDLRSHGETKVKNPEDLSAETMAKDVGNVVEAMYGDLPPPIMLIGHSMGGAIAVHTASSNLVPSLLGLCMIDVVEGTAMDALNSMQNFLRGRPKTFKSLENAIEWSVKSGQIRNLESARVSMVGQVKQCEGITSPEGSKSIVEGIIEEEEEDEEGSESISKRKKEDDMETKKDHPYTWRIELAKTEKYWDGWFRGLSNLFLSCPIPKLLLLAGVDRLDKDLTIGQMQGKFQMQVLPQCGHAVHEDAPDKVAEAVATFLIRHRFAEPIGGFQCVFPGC
Fam108b confirm: confirmation of mouse Fam108b serine hydrolase inhibitors | inhibition, % at 9.51 µM | recombinant Fam108b, FP-Rh probe fluorescence polarization | shares compounds with Fam108B inh | hit rate 44% among 930;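 active = inhibition above a limit from the primary screen, the mean over all compounds plus 3 SD, cut at about 19% in these data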;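 note: 0% = median of active Fam108b wells and 100% = catalytically dead S170A mutant; inhibitors free the probe so polarization falls as inhibition rises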
Fam108b inh: mouse ABHD17B inhibition; recombinant Fam108b, gel-based ABPP, fluorophosphonate probe; hit rate 44% among 260; AID 588649; shares compounds with Fam108B inh; inhibition, % at 20 µM; in the data active = inhibition above about 40%
* hit, by the source's call.

Results for O=C(CNC(=O)c1cccc(F)c1)OCCOc1cccc(Cl)c1 ?
Fam108B inh: -3.7; PREPL inhibitor: -17.5; LYPLA1 inh: -0.2; LYPLA2 counter: 0.7; PME-1 primary: 2.8

Results for Cc1ccc(N2C(=O)c3cccc4c(C(=O)O)ccc(c34)C2=O)cc1 ?
Fam108B inh: -4.1; PREPL inhibitor: -6.9; LYPLA1 inh: 1.6; LYPLA2 counter: 7.9; PME-1 primary: 1.7

How did COc1ccc(Cn2c(O)c(C=Nc3ccccc3C(=O)O)c3ccccc3c2=O)cc1 do in these assays?
Fam108B inh: 12.0; PREPL inhibitor: 15.3; LYPLA1 inh: 2.7; LYPLA2 counter: -1.3; PME-1 primary: 0.3

Results for c1ccc(SCc2cn(C[C@H]3CC[C@@H]([C@@H]4CC[C@H](Cn5cc(CSc6ccccc6)nn5)O4)O3)nn2)cc1 ?
Fam108B inh: 3.4; PREPL inhibitor: 25.2; LYPLA1 inh: 2.5; LYPLA2 counter: 2.1; PME-1 primary: 1.6

What do the screens show for `CCN(CC)c1ccc(C2Nc3cccc4cccc(c34)N2)c(O)c1`?
Fam108B inh: 50.8*; PREPL inhibitor: 20.0; LYPLA1 inh: -8.6; LYPLA2 counter: 0.7; PME-1 primary: 47.5*; Fam108b confirm: 53.5*; Fam108b inh: 90.0*

How did COc1cc2c(cc1NC(=O)Nc1cccc(C)c1)oc1ccccc12 do in these assays?
Fam108B inh: 22.5*; PREPL inhibitor: 6.0; LYPLA1 inh: -11.6; LYPLA2 counter: 5.6; PME-1 primary: 35.8*; Fam108b confirm: 8.1

How did O=C(COC(=O)c1ccc(F)c(S(=O)(=O)N2CCOCC2)c1)NC1CC1 do in these assays?
PREPL inhibitor: 11.0; LYPLA1 inh: 3.8; LYPLA2 counter: 3.0; PME-1 primary: -3.0

Results for CCCCn1c(N)c(N(CCOC)C(=O)CSCc2ccccc2C)c(=O)[nH]c1=O ?
Fam108B inh: 27.0*; PREPL inhibitor: 2.1; LYPLA1 inh: 1.7; LYPLA2 counter: 0.2; PME-1 primary: -1.7; Fam108b confirm: 0.5

How did Cc1ccc(C(=O)O)cc1N1C(=O)c2cccc3c([N+](=O)[O-])ccc(c23)C1=O do in these assays?
Fam108B inh: 27.0*; PREPL inhibitor: 10.9; LYPLA1 inh: 1.5; LYPLA2 counter: 6.9; PME-1 primary: 31.7*; Fam108b confirm: 22.9*

What do the screens show for `COc1ccc(Cl)cc1NC(=O)COC(=O)c1c(-c2ccccc2)noc1C`?
PREPL inhibitor: -0.3; LYPLA1 inh: -7.7; LYPLA2 counter: -15.9; PME-1 primary: -6.3

Results for CCC(=O)Oc1ccc(C/C(=N\O)c2ccc(O)cc2O)o1 ?
Fam108B inh: 25.9*; PREPL inhibitor: 27.4; LYPLA1 inh: 6.8; LYPLA2 counter: 3.7; PME-1 primary: 36.0*; Fam108b confirm: 17.8

Results for CCOC(=O)N1CC=C2C(C#N)=C(N)C(C#N)(C#N)[C@H](c3ccsc3)[C@H]2C1 ?
Fam108B inh: -1.3; PREPL inhibitor: -1.2; LYPLA1 inh: 0.2; LYPLA2 counter: 3.2; PME-1 primary: 10.5

What do the screens show for `Nc1ccccc1S(=O)(=O)C(F)F`?
Fam108B inh: 1.5; PREPL inhibitor: 1.4; LYPLA1 inh: -0.7; LYPLA2 counter: -0.9; PME-1 primary: -1.7

What do the screens show for `CCCc1cc(SCC(=O)Nc2c(C)n(C)n(-c3ccccc3)c2=O)n2c(nc3ccccc32)c1C#N`?
Fam108B inh: 24.0*; PREPL inhibitor: -9.9; LYPLA1 inh: -3.0; LYPLA2 counter: -0.1; PME-1 primary: -8.0; Fam108b confirm: 22.6*

Results for CSc1ccccc1-c1nc(-c2ccncc2)no1 ?
Fam108B inh: 4.0; PREPL inhibitor: 1.5; LYPLA1 inh: 0.8; LYPLA2 counter: -4.6; PME-1 primary: 3.7

What do the screens show for `CCN=c1scc(C)n1/N=C/c1cc(Br)c(O)c(Br)c1`?
Fam108B inh: 20.5*; PREPL inhibitor: 25.9; LYPLA1 inh: 9.6; LYPLA2 counter: 13.6; PME-1 primary: 6.1; Fam108b confirm: 8.9

Results for O=C(CN1CCCc2ccccc21)N/N=C/c1c(O)ccc2ccccc12 ?
Fam108B inh: 42.6*; PREPL inhibitor: 34.1; LYPLA1 inh: -12.3; LYPLA2 counter: -1.0; PME-1 primary: 31.1*; Fam108b confirm: 16.2

Results for O=C1c2ccccc2C(=O)N1OS(=O)(=O)c1ccccc1 ?
Fam108B inh: 28.7*; PREPL inhibitor: 5.7; LYPLA1 inh: -1.9; LYPLA2 counter: -2.8; PME-1 primary: -2.3; Fam108b confirm: -18.1

How did O=C(c1cc2ncc(Br)cn2n1)N1CCOCC1 do in these assays?
Fam108B inh: 1.4; PREPL inhibitor: 5.3; LYPLA1 inh: -3.5; LYPLA2 counter: -5.7; PME-1 primary: -2.3

Results for O=[N+]([O-])c1ccc(/C=N/Nc2ccnc3cc(Cl)ccc23)o1 ?
Fam108B inh: 19.3*; PREPL inhibitor: 33.5; LYPLA1 inh: -5.6; LYPLA2 counter: -4.0; PME-1 primary: 17.5; Fam108b confirm: 10.2

What do the screens show for `O=C(c1cc2ncc(Br)cn2n1)N1CCN(C(=O)c2ccco2)CC1`?
Fam108B inh: 19.2*; PREPL inhibitor: 9.1; LYPLA1 inh: -3.2; LYPLA2 counter: -0.9; PME-1 primary: 1.0; Fam108b confirm: -6.9

How did COc1ccc(-n2c(COc3ccc(Cl)cc3)nnc2SCc2ccc(C#N)cc2)cc1 do in these assays?
Fam108B inh: -8.2; PREPL inhibitor: -32.8; LYPLA1 inh: -6.7; LYPLA2 counter: -3.0; PME-1 primary: -0.7

Results for CCOC(=O)/C(=N\Nc1ccc(OC)cc1)c1csc(Nc2ccccc2)n1 ?
Fam108B inh: 23.4*; PREPL inhibitor: 21.6; LYPLA1 inh: -9.9; LYPLA2 counter: 3.2; PME-1 primary: 11.2; Fam108b confirm: 10.3

Results for COc1ccc(/C=C2\Oc3cc(OCC(=O)N4CCC[C@H]4CO)ccc3C2=O)c(OC)c1 ?
Fam108B inh: -2.7; PREPL inhibitor: 8.9; LYPLA1 inh: 3.9; LYPLA2 counter: -4.8; PME-1 primary: -1.3

What do the screens show for `COc1cccc(N=Nc2ccc3ccccc3c2O)c1`?
Fam108B inh: 19.3*; PREPL inhibitor: 9.2; LYPLA1 inh: -4.6; LYPLA2 counter: -4.4; PME-1 primary: 6.8; Fam108b confirm: 5.0

Results for CCOC(=O)/C(=N\Nc1ccc(Cl)cc1)c1csc(Nc2ccccc2)n1 ?
Fam108B inh: 20.7*; PREPL inhibitor: 11.0; LYPLA1 inh: -5.0; LYPLA2 counter: 5.2; PME-1 primary: 29.2*; Fam108b confirm: 27.2*

Results for CCOC(=O)/C(=N/Nc1ccccc1)c1csc(Nc2ccccc2)n1 ?
Fam108B inh: 21.5*; PREPL inhibitor: 8.5; LYPLA1 inh: -14.3; LYPLA2 counter: -8.4; PME-1 primary: 9.7; Fam108b confirm: -7.3

Results for COc1cccc2c1NC(C(=O)O)C1CC=CC21 (centres undefined) ?
Fam108B inh: 53.4*; PREPL inhibitor: 41.2; LYPLA1 inh: -2.7; LYPLA2 counter: 6.0; PME-1 primary: 14.2; Fam108b confirm: 16.5
